Measurements: PubChem BioAssay AID1159580 (chemical genetic matrix, 2015)
“And” between values parts separate entries of the source, which are not always exact repeats. Equal entries are not always repeated. Screen size: about 5,500 compounds; about 2,000 (36%) were called active. Another 18% or so got no clear call; they are omitted. Rule as the data show it: active = normalized growth mostly below about 0.91 (no sharp cut-off); inconclusive = no clear call, values can overlap the other calls; inactive = mostly above about 0.92. Some of the results follow.

Assay: chemical genetic growth profiling, strain panel (AID 1159580);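 also: tested at 20 µM; growth read once vehicle control cultures reached saturation at 30 °C; 1 = growth at the plate median or of vehicle wells; lower values mean less growth of the strain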
Conditions: growth OD
[1] = S. cerevisiae deletion strains, locus YDL101C, strain DUN1, stronger effect = lower value
[2] = S. cerevisiae deletion strains, locus YGR052W, strain FMP48, stronger effect = lower value
[3] = S. cerevisiae deletion strains, locus YHR030C, strain SLT2, stronger effect = lower value
[4] = S. cerevisiae deletion strains, locus YHR079C, strain IRE1, stronger effect = lower value
[5] = S. cerevisiae deletion strains, locus YHR082C, strain KSP1, stronger effect = lower value
[6] = S. cerevisiae deletion strains, locus YJL095W, strain BCK1, stronger effect = lower value
[7] = S. cerevisiae deletion strains, locus YJR066W, strain TOR1, stronger effect = lower value
[8] = S. cerevisiae deletion strains, locus YKL203C, strain TOR2, stronger effect = lower value
[9] = S. cerevisiae deletion strains, locus YLR113W, strain HOG1, stronger effect = lower value
[10] = S. cerevisiae deletion strains, locus YNL183C, strain NPR1, stronger effect = lower value
[11] = S. cerevisiae deletion strains, locus YNL207W, strain RIO2, stronger effect = lower value
[12] = S. cerevisiae deletion strains, locus YOR119C, strain RIO1, stronger effect = lower value
[13] = S. cerevisiae deletion strains, locus YOR231W, strain MKK1, stronger effect = lower value
[14] = S. cerevisiae deletion strains, locus YPL256C, strain CLN2, stronger effect = lower value
[15] = S. cerevisiae deletion strains, locus YGR078C, strain PAC10, stronger effect = lower value
[16] = S. cerevisiae deletion strains, locus YMR263W, strain SAP30, stronger effect = lower value
[17] = S. cerevisiae deletion strains, locus YMR307W, strain GAS1, stronger effect = lower value
[18] = S. cerevisiae deletion strains, locus YNL322C, strain KRE1, stronger effect = lower value
[19] = S. cerevisiae deletion strains, locus YPL055C, strain LGE1, stronger effect = lower value
[20] = S. cerevisiae deletion strains, locus YPL241C, strain CIN2, stronger effect = lower value

For `O=S(=O)(Nc1cc(-c2cccs2)nn1-c1ccc(I)cc1)c1cccc(F)c1`, the normalized growth (S. cerevisiae deletion strains, locus YAR019C, strain CDC15, stronger effect = lower value) was 0.957 (inactive), the normalized growth (S. cerevisiae deletion strains, locus YBL105C, strain PKC1, stronger effect = lower value) was 0.966 (inactive) and the normalized growth (S. cerevisiae deletion strains, locus YBR135W, strain CKS1, stronger effect = lower value) was 0.966 (inactive). The normalized growth (S. cerevisiae deletion strains, locus YBR136W, strain MEC1, stronger effect = lower value) was 0.97 (inactive), the normalized growth (S. cerevisiae deletion strains, locus YBR160W, strain CDC28, stronger effect = lower value) was 0.956 (inactive) and the normalized growth (S. cerevisiae deletion strains, locus YDL017W, strain CDC7, stronger effect = lower value) was 0.97 (inactive). For the same compound, the normalized growth (S. cerevisiae deletion strains, locus YDL028C, strain MPS1, stronger effect = lower value) was 0.948 (inactive), the normalized growth [1] was 0.983 (inactive) and the normalized growth (S. cerevisiae deletion strains, locus YDL108W, strain KIN28, stronger effect = lower value) was 0.958 (inactive). The normalized growth (S. cerevisiae deletion strains, locus YDL132W, strain cdc53, stronger effect = lower value) was 0.966 (inactive), the normalized growth (S. cerevisiae deletion strains, locus YDL214C, strain PRR2, stronger effect = lower value) was 0.926 (inactive) and the normalized growth (S. cerevisiae deletion strains, locus YDR052C, strain DBF4, stronger effect = lower value) was 0.983 (inactive). The normalized growth (S. cerevisiae deletion strains, locus YDR054C, strain cdc34, stronger effect = lower value) was 0.986 (inactive), the normalized growth (S. cerevisiae deletion strains, locus YDR226W, strain ADK1, stronger effect = lower value) was 0.961 (inactive) and the normalized growth (S. cerevisiae deletion strains, locus YDR477W, strain SNF1, stronger effect = lower value) was 0.926 (inactive). The normalized growth (S. cerevisiae deletion strains, locus YER123W, strain YCK3, stronger effect = lower value) was 0.929 (inactive), the normalized growth (S. cerevisiae deletion strains, locus YER133W, strain GLC7, stronger effect = lower value) was 0.951 (inactive) and the normalized growth (S. cerevisiae deletion strains, locus YFL009W, strain cdc4, stronger effect = lower value) was 0.971 (inactive). For the same compound, the normalized growth (S. cerevisiae deletion strains, locus YFL029C, strain CAK1, stronger effect = lower value) was 0.953 (inactive), the normalized growth (S. cerevisiae deletion strains, locus YFR003C, strain YPI1, stronger effect = lower value) was 0.979 (inactive) and the normalized growth (S. cerevisiae deletion strains, locus YFR019W, strain FAB1, stronger effect = lower value) was 0.974 (inactive). The normalized growth (S. cerevisiae deletion strains, locus YFR028C, strain CDC14, stronger effect = lower value) was 0.983 (inactive), the normalized growth (S. cerevisiae deletion strains, locus YGR040W, strain KSS1, stronger effect = lower value) was 0.931 (inactive) and the normalized growth [2] was 0.966 (inactive). The normalized growth (S. cerevisiae deletion strains, locus YGR092W, strain DBF2, stronger effect = lower value) was 0.876 (inactive), the normalized growth [3] was 0.715 (active) and the normalized growth [4] was 0.922 (inactive). For the same compound, the normalized growth [5] was 0.968 (inactive), the normalized growth (S. cerevisiae deletion strains, locus YHR205W, strain SCH9, stronger effect = lower value) was 0.863 (inactive) and the normalized growth (S. cerevisiae deletion strains, locus YIL147C, strain SLN1, stronger effect = lower value) was 0.967 (inactive). For the same compound, the normalized growth [6] was 0.903 (inactive), the normalized growth (S. cerevisiae deletion strains, locus YJL128C, strain PBS2, stronger effect = lower value) was 0.91 (inactive) and the normalized growth (S. cerevisiae deletion strains, locus YJL157C, strain FAR1, stronger effect = lower value) was 0.956 (inactive). The normalized growth (S. cerevisiae deletion strains, locus YJR016C, strain ILV3, stronger effect = lower value) was 0.969 (inactive), the normalized growth (S. cerevisiae deletion strains, locus YJR066W, strain TOR1 (second series), stronger effect = lower value) was 0.952 (inactive) and the normalized growth [7] was 0.906 (inactive). For the same compound, the normalized growth (S. cerevisiae deletion strains, locus YKL048C, strain ELM1, stronger effect = lower value) was 0.947 (inactive), the normalized growth (S. cerevisiae deletion strains, locus YKL067W, strain YNK1, stronger effect = lower value) was 0.912 (inactive) and the normalized growth (S. cerevisiae deletion strains, locus YKL101W, strain HSL1, stronger effect = lower value) was 0.931 (inactive). The normalized growth (S. cerevisiae deletion strains, locus YKL193C, strain SDS22, stronger effect = lower value) was 0.971 (inactive), the normalized growth [8] was 1.03 (inactive) and the normalized growth [9] was 0.848 (active). For the same compound, the normalized growth (S. cerevisiae deletion strains, locus YLR133W, strain CKI1, stronger effect = lower value) was 0.935 (inactive), the normalized growth (S. cerevisiae deletion strains, locus YLR403W, strain SFP1, stronger effect = lower value) was 0.944 (inactive) and the normalized growth (S. cerevisiae deletion strains, locus YML070W, strain DAK1, stronger effect = lower value) was 0.936 (inactive). The normalized growth (S. cerevisiae deletion strains, locus YMR001C, strain CDC5, stronger effect = lower value) was 0.966 (inactive), the normalized growth (S. cerevisiae deletion strains, locus YMR205C, strain PFK2 (second series), stronger effect = lower value) was 0.945 (inactive) and the normalized growth (S. cerevisiae deletion strains, locus YMR277W, strain FCP1, stronger effect = lower value) was 0.968 (inactive). For the same compound, the normalized growth (S. cerevisiae deletion strains, locus YNL006W, strain LST8, stronger effect = lower value) was 0.964 (inactive), the normalized growth (S. cerevisiae deletion strains, locus YNL020C, strain ARK1, stronger effect = lower value) was 0.946 (inactive) and the normalized growth (S. cerevisiae deletion strains, locus YNL161W, strain CBK1, stronger effect = lower value) was 0.974 (inactive). For the same compound, the normalized growth [10] was 0.986 (inactive), the normalized growth [11] was 0.968 (inactive) and the normalized growth (S. cerevisiae deletion strains, locus YNL222W, strain SSU72, stronger effect = lower value) was 0.956 (inactive). For the same compound, the normalized growth (S. cerevisiae deletion strains, locus YNL307C, strain MCK1 (second series), stronger effect = lower value) was 0.911 (inactive), the normalized growth (S. cerevisiae deletion strains, locus YOL078W, strain AVO1, stronger effect = lower value) was 0.966 (inactive) and the normalized growth (S. cerevisiae deletion strains, locus YOL136C, strain PFK27, stronger effect = lower value) was 0.925 (inactive). For the same compound, the normalized growth (S. cerevisiae deletion strains, locus YOR061W, strain CKA2, stronger effect = lower value) was 0.951 (inactive), the normalized growth [12] was 0.961 (inactive) and the normalized growth [13] was 0.935 (inactive). The normalized growth (S. cerevisiae deletion strains, locus YOR329C, strain SCD5, stronger effect = lower value) was 0.968 (inactive), the normalized growth (S. cerevisiae deletion strains, locus YPL031C, strain PHO85, stronger effect = lower value) was 0.928 (inactive) and the normalized growth (S. cerevisiae deletion strains, locus YPL153C, strain RAD53, stronger effect = lower value) was 0.943 (inactive). The normalized growth (S. cerevisiae deletion strains, locus YPL204W, strain HRR25, stronger effect = lower value) was 0.928 (inactive), the normalized growth (S. cerevisiae deletion strains, locus YPL209C, strain IPL1, stronger effect = lower value) was 0.975 (inactive) and the normalized growth [14] was 0.87 (inactive). For the same compound, the normalized growth (S. cerevisiae deletion strains, locus YPR025C, strain CCL1, stronger effect = lower value) was 0.966 (inactive), the normalized growth (S. cerevisiae deletion strains, locus YPR106W, strain ISR1, stronger effect = lower value) was 0.964 (inactive) and the normalized growth (S. cerevisiae deletion strains, locus YPR111W, strain DBF20, stronger effect = lower value) was 1.01 (inactive). For the same compound, the normalized growth (S. cerevisiae deletion strains, strain NNK1, stronger effect = lower value) was 0.965 (inactive) and the normalized growth (S. cerevisiae deletion strains, strain TSCII, stronger effect = lower value) was 0.965 (inactive).
For `COc1ccc(-n2nc(C(F)(F)F)cc2-c2ccc(Cl)cc2)cc1`, the normalized growth (S. cerevisiae deletion strains, locus YAL040C, strain CLN3, stronger effect = lower value) was 1.09 (inactive), the normalized growth (S. cerevisiae deletion strains, locus YCL061C, strain MRC1 (second series), stronger effect = lower value) was 1.01 (inactive) and the normalized growth (S. cerevisiae deletion strains, locus YDR363W, strain ESC2, stronger effect = lower value) was 1.02 (inactive). For the same compound, the normalized growth (S. cerevisiae deletion strains, locus YER002W, strain NOP16, stronger effect = lower value) was 1.03 (inactive), the normalized growth [15] was 1.01 (inactive) and the normalized growth [16] was 1 (inactive). For the same compound, the normalized growth [17] was 1.01 (inactive), the normalized growth (S. cerevisiae deletion strains, locus YNL175C, strain NOP13, stronger effect = lower value) was 1.02 (inactive) and the normalized growth (S. cerevisiae deletion strains, locus YNL197C, strain WHI3, stronger effect = lower value) was 1.02 (inactive). For the same compound, the normalized growth (S. cerevisiae deletion strains, locus YNL224C, strain SQS1, stronger effect = lower value) was 0.998 (inactive), the normalized growth [18] was 1.02 (inactive) and the normalized growth (S. cerevisiae deletion strains, locus YOR083W, strain WHI5 (second series), stronger effect = lower value) was 1.02 (inactive). The normalized growth [19] was 1.02 (inactive) and the normalized growth [20] was 1 (inactive).
For `S=C(NCc1ccco1)Nc1ccc(Oc2ccc(Cl)cc2)cc1`, the normalized growth (S. cerevisiae deletion strains, locus YAL013W, strain DEP1, stronger effect = lower value) was 0.937 (inactive), the normalized growth (S. cerevisiae deletion strains, locus YBR229C, strain ROT2, stronger effect = lower value) was 0.868 (active) and the normalized growth [1] was 0.933 (inactive). The normalized growth (S. cerevisiae deletion strains, locus YDR150W, strain NUM1, stronger effect = lower value) was 0.863 (inactive), the normalized growth (S. cerevisiae deletion strains, locus YEL061C, strain CIN8, stronger effect = lower value) was 0.723 (active) and the normalized growth [2] was 1.04 (inactive). For the same compound, the normalized growth [15] was 0.915 (active), the normalized growth (S. cerevisiae deletion strains, locus YGR229C, strain SMI1, stronger effect = lower value) was 0.987 (inactive) and the normalized growth [3] was 0.247 (active) and 1.07 (inactive). The normalized growth [4] was 1.07 (inactive), the normalized growth [5] was 1.14 (inactive) and the normalized growth (S. cerevisiae deletion strains, locus YHR087W, strain rtc3, stronger effect = lower value) was 0.919 (inactive). For the same compound, the normalized growth [6] was 0.948 (inactive), the normalized growth (S. cerevisiae deletion strains, locus YJL187C, strain SWE1, stronger effect = lower value) was 0.923 (active) and the normalized growth (S. cerevisiae deletion strains, locus YJR043C, strain POL32, stronger effect = lower value) was 0.926 (inactive). The normalized growth [7] was 1.13 (inactive), the normalized growth (S. cerevisiae deletion strains, locus YJR075W, strain HOC1, stronger effect = lower value) was 0.95 (inactive) and the normalized growth (S. cerevisiae deletion strains, locus YKL171W, strain NNK1, stronger effect = lower value) was 1.06 (inactive). The normalized growth [8] was 1.04 (inactive), the normalized growth (S. cerevisiae deletion strains, locus YLR039C, strain RIC1, stronger effect = lower value) was 0.41 (active) and the normalized growth (S. cerevisiae deletion strains, locus YLR058C, strain SHM2 (second series), stronger effect = lower value) was 0.979 (inactive). For the same compound, the normalized growth (S. cerevisiae deletion strains, locus YLR085C, strain ARP6, stronger effect = lower value) was 0.355 (active), the normalized growth [9] was 1.11 (inactive) and the normalized growth (S. cerevisiae deletion strains, locus YLR262C, strain YPT6, stronger effect = lower value) was 0.463 (active). For the same compound, the normalized growth (S. cerevisiae deletion strains, locus YML094W, strain GIM5, stronger effect = lower value) was 0.703 (active), the normalized growth (S. cerevisiae deletion strains, locus YMR219W, strain ESC1, stronger effect = lower value) was 0.97 (inactive) and the normalized growth [16] was 0.85 (active). For the same compound, the normalized growth [17] was 0.364 (active), the normalized growth (S. cerevisiae deletion strains, locus YNL128W, strain TEP1, stronger effect = lower value) was 0.887 (active) and the normalized growth (S. cerevisiae deletion strains, locus YNL153C, strain GIM3, stronger effect = lower value) was 0.936 (inactive). The normalized growth [10] was 1.04 (inactive), the normalized growth [11] was 1.02 (inactive) and the normalized growth (S. cerevisiae deletion strains, locus YNL298W, strain CLA4 (second series), stronger effect = lower value) was 0.652 (active). For the same compound, the normalized growth [18] was 0.998 (inactive), the normalized growth (S. cerevisiae deletion strains, locus YNR030W, strain Alg12, stronger effect = lower value) was 0.544 (active) and the normalized growth [12] was 1 (inactive). The normalized growth [13] was 0.944 (inactive), the normalized growth [19] was 0.641 (active) and the normalized growth [20] was 0.361 (active). The normalized growth [14] was 1.27 [resistant] (active), the normalized growth (S. cerevisiae deletion strains, locus YPR135W, strain CTF4, stronger effect = lower value) was 0.505 (active) and the normalized growth (S. cerevisiae strains, strain wild type, stronger effect = lower value) was 0.883 (active).
